High-throughput results (PubChem BioAssay)
TGFb inhibitor: qHTS for Inhibitors of TGF-b | HepG2 CAGA-GFP TGF-b/SMAD3 reporter, GFP fluorescence, 18 h; TGF-beta stimulated, 500 pg/mL final | actives 1.2% (n = 410,000) | Potency, µM (titrated, usually from 46.1 µM), hits mostly inhibitors; also: nearly all actives have a fitted effect of over 65% in size
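Using HEPG2 CAGA-GFP reporter cells at 1000 cells/well, we pinned test compounds, stimulated with recombinant TGF-beta (500 pg/mL final) and measured total well GFP after 18 h.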
TDP1 cell CPT: qHTS for Inhibitors of human tyrosyl-DNA phosphodiesterase 1 (TDP1): qHTS in cells in presence of CPT; chicken DT40 Tdp1-/-;hTDP1 cells + 20 nM CPT, ATP luminescence, 48 h; Potency, µM (titrated, usually from 46.2 µM), most hits filed as inhibitors; actives 12% (n = 420,000); also: nearly all actives have a fitted effect of over 55% in size
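Chicken DT40 Tdp1-/- cells stably complemented with human TDP1 were seeded at 400 cells/well in medium containing 20 nM camptothecin, exposed to pin-transferred compounds, and grown at 37 °C for at least 48 hr. Viability was read as ATP luminescence.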
ATXN viability: Viability Counterscreen for Primary qHTS for Inhibitors of ATXN expression; S2 cells (HEK-293 line with an ATXN2-luciferase reporter) viability, CellTiter-Fluor protease fluorescence, 24 h; AID 651635, 2014; actives 0.49% (n = 400,000); Potency, µM (doses to about 56.7 µM), hits mostly cytotoxic; also: nearly all actives have a fitted effect of over 40% in size
HepG2 tox: qHTS for Inhibitors of TGF-b: Cytotox Counterscreen; HepG2 CAGA-GFP viability, ATP luminescence, 18 h; actives 0.76% (n = 410,000); Potency, µM (titrated, usually from 46.1 µM), most hits filed as cytotoxic
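CellTiter-Glo luminescence gave cytotoxicity after 18 hours at 37 degrees C. The cells were HepG2 CAGA-GFP in 1% FBS DMEM, stimulated with 500 pg/mL TGF-beta after compound addition. %Activity was normalised to no-cell wells (complete cell-killing) and DMSO (no toxicity), and curves were fitted and classified.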
ATXN2 expr inh: Primary qHTS for Inhibitors of ATXN expression; HEK-293 ATXN2-luciferase reporter, luminescence, 24 h; Potency, µM (series often up to 57 µM), hits mostly inhibitors; actives 0.72% (n = 360,000); AID 1745845, 2022; also: nearly all actives have a fitted effect of over 55% in size
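ATXN2-luciferase reporter cells (luciferase flanked by upstream and downstream ATXN2 gene portions) were treated 24 h at 37 °C with compounds at up to 57 uM. SteadyGlo luminescence gave expression; GF-AFC fluorescence gave viability.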
TDP1 cell noCPT: qHTS for Inhibitors of human tyrosyl-DNA phosphodiesterase 1 (TDP1): qHTS in cells in absence of CPT; DT40 Tdp1-/- hTDP1 cells, no CPT, ATP luminescence, 48 h; Potency, µM (highest dose often 46.2 µM), hits mostly inhibitors; actives 15% (n = 420,000); also: nearly all actives have a fitted effect of over 55% in size
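Seeded 400 DT40-hTDP1 cells/well (vehicle DMSO, no 20 nM CPT); pinned compounds; ≥48 hr at 37 °C; CellTiter-Glo luminescence as viability measure.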
Hits are given with their value; – = inactive; ? = inconclusive; · = no result shown; [ ] = another dose, or the depositor's remark. The list is not random: actives were taken first. Their share in the collection is about 17%. Calls follow the shape of the dose curve; as a rule, active = well fitted curve in the direction sought with a large enough effect; inconclusive = small, poorly fitted or top-dose-only effect, or another doubt; inactive = no such curve, though single readings can be large; an effect the other way counts as inactive or inconclusive.

SMILES	TGFb inhibitor	TDP1 cell CPT	ATXN viability	HepG2 tox	ATXN2 expr inh	TDP1 cell noCPT
COc1ccccc1C(=O)Nc1ccc2nc(SCC(=O)N3CCCC3)sc2c1	–	?	·	–	·	4.11µM
CCOC(=O)C1CCCN(C(=O)c2ccc(Cl)cc2)C1 (stereo not given)	–	–	–	–	–[2.22 µM]	–
CC1CCC2(CC1)C(Nc1cccc(Cl)c1)=NC(=S)N2CC#N (stereo not given)	?	?	–	–	–	16.4µM
O=C(NC(CC1CCCCC1)C(=O)O)c1ccccc1 (stereo not given)	–	–	–	–	–	–
C=CCn1c(SCC(=O)Nc2ccc(OC)cc2)nc2ccccc2c1=O	–	–	–	–	–	?
COc1ccc(OCC(=O)NCCC2=CCCCC2)c([N+](=O)[O-])c1	–	?	–	–	·	?
Cc1nnc(NC(=O)CCn2c(=O)oc3ccccc32)s1	–	–	–	–	–	–
O=C(N/C(=C/c1ccc(F)cc1)C(=O)N1CCOCC1)c1ccco1	–	–	–	–	·	–
COc1ccc(CN(C)C[C@H]2Oc3c(NC(=O)Nc4ccccc4)cccc3C(=O)N([C@H](C)CO)C[C@@H]2C)cc1	–	16µM	?	–	–	29µM
N#C/C(=C\c1cc2ccccc2nc1N1CCOCC1)C(=O)Nc1ccc(N2CCOCC2)cc1	–	13µM	–	–	–	16µM
Nn1c(Cc2cccc3ccccc23)nnc1SCc1c(Cl)cccc1Cl	–	?	–	–	–	16µM
COc1cccc(/C=C2\SC(=S)N(CCCC(=O)Nc3cc(C)on3)C2=O)c1	–	–	–	–	–	–
COC(=O)c1cccc(C23CC4(C2)[C@H](CN(Cc2ccc(C(F)(F)F)cc2)[C@@H]4c2ccccc2)C3c2ccccc2)c1 (stereo not given in full)	–	29µM	–	–	–	16µM
C[C@H]1[C@H](C)CC[C@]2(C(=O)O)CC[C@]3(C)C(=CC[C@@H]4[C@@]5(C)C[C@@H](O)[C@H](O)C(C)(C)[C@@H]5CC[C@]43C)[C@H]12	?	?	?	–	–	?
COc1ccc(C(=O)c2cccc(C(=O)c3ccc(OC)c(C)c3)c2)cc1C	–	–	–	–	–	–
CC(C(=O)NCc1ccco1)n1nc(-c2ccccc2)c2cc(Cl)ccc21 (stereo not given)	–	?	–	–	–	–
CCc1cc2c(CN3CCN(Cc4ccccc4)CC3)cc(=O)oc2cc1O	?	16.4µM	·	–	–	18.4µM
OCC[C@H]1C[C@@H](O)[C@H](O)[C@]2(Cc3ccccc3CCO2)O1	?	–	–	–	–	–
Cc1ccc(N=C2NC(=O)/C(=C/c3cccn3C)S2)cc1	–	6.5µM	–	–	·	4.6µM
O=c1c(-c2ccco2)nc2ccccc2n1C(c1ccccc1)c1nc2ccccc2[nH]1 (stereo not given)	·	16.4µM	·	·	·	23.1µM
COc1ccccc1NS(=O)(=O)c1cccc(NS(=O)(=O)c2cc(C(=O)O)ccc2Cl)c1	–	–	–	–	·	–
CCOC(=O)c1ccc(NC(=O)C2CCN(C(=O)c3ccc(OC)c(OC)c3)CC2)cc1	–	?	–	–	–	20.6µM
COc1cc(OC)cc(C(=O)Oc2ccc(/C=N/Nc3nc4ccccc4s3)cc2OC)c1	–	?	–	–	–	?
O=C(N/N=C\c1ccc(-c2ccc([N+](=O)[O-])cc2)o1)c1ccc2c(c1)OCO2	–	–	?	–	–	–
Cc1ccc(-c2c(C#N)c(N)n(-c3ccc(Cl)cc3)c(=O)c2C#N)cc1	–	–	–	–	–	–
CCn1c2ccccc2c2cc(CN3CCN(Cc4ccccc4F)CC3)ccc21	?	?	·	–	·	?
CCOC(=O)[C@]12CCC=C1N(Cc1cccc3ccccc13)C(=O)[C@H](CC(=O)NCCCOC)C2	·	18µM	–	·	–	15µM
